BAZ2B inh – qHTS Assay for Inhibitors of BAZ2B; Bromodomain adjacent to zinc finger domain protein 2B (Homo sapiens), Q9UIF8; AlphaScreen BAZ2B-H3K14Ac peptide displacement; Potency, µM (highest dose often 114 µM), for the others: at the highest dose activity change, negative = inhibition, actives largely listed as inhibitors; hit rate 4.4% among 360,000; further: on the % scale 0 is the no-effect control and ±100 the full control effect; nearly all actives have a fitted effect of over 60% in size
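Complex of BAZ2B and biotin-H3K14Ac (50 nM apiece) forms over 30 min at RT, then faces library compounds up to 110 uM for another 30 min; AlphaScreen beads added, 20 min dark incubation, luminescence read.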
JMJD2A Tudor inh – qHTS Assay for Inhibitors of JMJD2A-Tudor Domain; Lysine-specific demethylase 4A (Homo sapiens), O75164; AlphaScreen JMJD2A-Tudor / H3K4me3 peptide binding; Potency, µM (doses to about 114 µM), for inactives: at the top dose activity change, negative = inhibition, most hits filed as inhibitors; hit rate 4.4% among 390,000; AID 504339, 2011; further: on the % scale 0 is the no-effect control and ±100 the full control effect; nearly all actives have a fitted effect of over 50% in size
Sfp PPTase inh – qHTS Assay for Inhibitors of Bacillus subtilis Sfp phosphopantetheinyl transferase (PPTase) | AID 1490, 2009 | Potency, µM, without a hit: largest response in the series, negative = inhibition, most hits filed as inhibitors | hit rate 3.5% among 310,000 | Biochemical Sfp PPTase activity, qHTS;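 further: the enzyme is Sfp with the accession as filed and its product quenches rhodamine fluorescence; 0% = enzyme reaction without inhibitor and -100% = no enzyme wells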
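Buffer: 50 mM Hepes-Na pH 7.6, 10 mM MgCl2, 0.01% Nonidet P-40, 0.01% BSA. Enzyme 15 nM, pre-exposed to compound 15 min; substrates then added and fluorescence change tracked over 30 min.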
L3MBTL1 block – qHTS Assay for the Inhibitors of L3MBTL1; Lethal(3)malignant brain tumor-like protein 1 (Homo sapiens), Q9Y468; AlphaScreen L3MBTL1–H3K9me1 peptide binding; Potency, µM (titrated, usually from 57.1 µM), for the others: at the top dose activity, negative = inhibition, actives largely listed as inhibitors; hit rate 0.66% among 230,000; AID 485360, 2010; further: on the % scale 0 is the no-effect control and ±100 the full control effect; nearly all actives have a fitted effect of over 60% in size
Target sequence (Q9Y468 whole entry, looked up): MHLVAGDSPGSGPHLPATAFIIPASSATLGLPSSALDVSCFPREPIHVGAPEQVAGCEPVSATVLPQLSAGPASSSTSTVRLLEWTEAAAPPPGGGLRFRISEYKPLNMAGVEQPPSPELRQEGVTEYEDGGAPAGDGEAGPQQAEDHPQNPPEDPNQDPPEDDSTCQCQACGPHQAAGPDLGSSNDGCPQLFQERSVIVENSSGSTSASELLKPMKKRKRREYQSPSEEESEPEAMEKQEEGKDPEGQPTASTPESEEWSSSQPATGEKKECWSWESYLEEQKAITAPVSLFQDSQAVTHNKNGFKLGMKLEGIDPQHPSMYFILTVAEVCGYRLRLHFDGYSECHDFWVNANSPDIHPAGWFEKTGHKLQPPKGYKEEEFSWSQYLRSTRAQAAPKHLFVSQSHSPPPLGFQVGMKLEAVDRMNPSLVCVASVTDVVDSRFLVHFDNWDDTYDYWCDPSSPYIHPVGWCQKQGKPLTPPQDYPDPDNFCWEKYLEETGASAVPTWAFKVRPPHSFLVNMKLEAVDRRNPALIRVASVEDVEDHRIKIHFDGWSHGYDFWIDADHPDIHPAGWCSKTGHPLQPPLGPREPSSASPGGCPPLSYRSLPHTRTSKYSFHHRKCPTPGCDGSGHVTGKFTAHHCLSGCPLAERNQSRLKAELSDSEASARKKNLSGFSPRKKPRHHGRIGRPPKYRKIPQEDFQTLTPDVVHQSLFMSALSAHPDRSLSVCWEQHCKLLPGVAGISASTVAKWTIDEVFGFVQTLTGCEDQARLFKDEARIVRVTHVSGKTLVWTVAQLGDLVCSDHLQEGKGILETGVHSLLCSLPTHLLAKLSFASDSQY
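Displacement of a biotinylated histone H3(1-15) peptide monomethylated at Lys9 (75 nM) from L3MBTL1 (50 nM) was measured by AlphaScreen after a 30 min room-temperature compound incubation; cefsulodin titration served as intraplate control.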
G9a block – qHTS Assay for Inhibitors of Histone Lysine Methyltransferase G9a | G9a H3K9 monomethylation, AlphaScreen, 2 h | hit rate 8.8% among 350,000 | Histone-lysine N-methyltransferase EHMT2 (Homo sapiens), Q96KQ7 | Potency, µM (series often up to 102 µM), for inactives: at the highest dose activity, negative = inhibition, usual class: inhibitors; further: on the % scale 0 is the no-effect control and ±100 the full control effect; nearly all actives have a fitted effect of over 75% in size
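G9a (20 nM) preincubated 15 min RT with compounds, then 500 nM biotinylated H3K9 peptide and 20 uM SAM added; 2 h RT reaction. Monomethyl-H3K9 product detected by AlphaScreen with anti-H3K9me1 antibody, streptavidin donor and anti-rabbit IgG acceptor beads.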
HP1b chromo inh – HTS for Inhibitors of HP1-beta Chromodomain Interactions with Methylated Histone Tails | AlphaScreen HP1-beta / biotin-H3K9me3 peptide binding | Chromobox protein homolog 1 (Homo sapiens), P83916 | hit rate 0.56% among 390,000 | Potency, µM (series often up to 114 µM), for inactives: at the highest dose activity change, negative = inhibition, usual class: inhibitors; further: nearly all actives have a fitted effect of over 70% in size
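Compound inhibition of the preformed complex between 50 nM HP1-beta and 50 nM biotinylated H3K9me3 peptide was read by AlphaScreen. Buffer was PBS pH 7.4 with 0.01% Tween-20. Incubations ran 30 min at room temperature, with 10 ug/mL donor/acceptor beads.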
Starred values were filed as active, the others as inactive; ? = inconclusive; . = no result given; [ ] = remark or other dose. Only some compounds are listed: those with a hit (about 12% of all), similar ones and a draw of the others. The call rests on the fitted dose curve; in most records, active means well fitted curve in the direction sought with a large enough effect; inconclusive means small, poorly fitted or top-dose-only effect, or another doubt; inactive means no such curve, though single readings can be large; an effect the other way counts as inactive or inconclusive. Potency means the concentration at half of the fitted maximal effect.

SMILES	BAZ2B inh	JMJD2A Tudor inh	Sfp PPTase inh	L3MBTL1 block	G9a block	HP1b chromo inh
COC(=O)c1ccc(NC2(C#N)C(=O)Nc3ccccc32)cc1 (centres undefined)	8%	-10%[57.1 µM]	15%	-2%	12%[59 µM]	27%
CCOC(=O)c1ccc(Nc2c(-c3ccc(N(C)C)cc3)nc3nc[nH]n23)cc1	?	-34%	.	.	16µM*	-15%
COc1ccc(C(C)=O)cc1CN1CCCCC1	39%	-3%	1%	?	?	26%
COc1ccc(S(=O)(=O)N2CCN(Cc3ccc4c(c3)OCO4)CC2)c2ccccc12	10%	-30%	-13%	.	50µM*	39%
CC[n+]1c(/C=C/C=C/N(C(C)=O)c2ccccc2)sc2ccccc21	28µM*	79µM*	50µM*	-7%	29%[0.501 µM]	-30%
COc1ccc(C(CC(=O)N2CCCC2)c2c(OC)cc(OC)c3c(-c4ccccc4)cc(=O)oc23)cc1 (centres undefined)	56µM*	50µM*	-26%	.	14%[12.7 µM]	-16%
COc1ccccc1CNC(=O)CCS(=O)(=O)c1ccc2c(c1)oc(=O)n2C	8%[57.1 µM]	-8%	.	.	-7%[59 µM]	11%
O=C(C1CC1)N1CCN(c2ccc(O)cc2)CC1	-2%	79µM*	?	.	25µM*	?
CCc1ccccc1N(CC)C(=O)C(=O)Nc1ccc2nc3n(c(=O)c2c1)CCCCC3	-12%	-21%	.	.	-29%[59 µM]	21%
COCCNC(=O)C1CCN(S(=O)(=O)c2c(C)noc2/C=C/c2cccs2)CC1	-38%	-18%	3%	-20%	-14%	15%
COc1cccc(N2CCN(C(=O)CCCCCNc3nc(=S)[nH]c4ccccc34)CC2)c1	32µM*	-33%	10%	-22%	-46%	-3%
COc1ccccc1N1CCN(C(=O)c2cnc(N3CCCCC3)c3ccccc23)CC1	-12%	-20%	.	.	6%[59 µM]	8%[57 µM]
O=C(Nc1nc2c(F)cccc2s1)c1ccc2c(c1)OCCO2	-1%	-20%	.	.	-29%[59 µM]	-2%
CCOc1ccc(NC(=S)/C(=C(\[O-])c2ccc(C)c([N+](=O)[O-])c2)[n+]2ccccc2)cc1	?	-36%	-26%	.	?	-29%
CCn1c(-c2ccccc2)csc1=Nc1ccc(S(=O)(=O)O)cc1	-35%	-32%	16%	-3%	18µM*	-22%
CCC(C)(C)n1nnnc1C(c1ccc(OC)c(OC)c1)N1CCN(c2ccccc2)CC1 (centres undefined)	-11%	-19%	-19%	-2%[11.4 µM]	-4%[12.7 µM]	5%
COc1cccc(Oc2nc(C)nc3c2oc2ccccc23)c1	46%	0%	.	.	28%[59 µM]	48%
CCOC(=O)N1CCN(Cc2nc3ccc([N+](=O)[O-])cc3c(=O)n2-c2ccccc2F)CC1	-37%	-8%	-26%	.	79µM*	13%
CC(C)(C)OC(=O)NCc1nnc(-c2cc3ccccc3[nH]2)s1	.	0%	.	.	.	.
CC(=O)C1=C(C)NC(SCC(=O)c2ccc(F)cc2)=C(C#N)C1CC(C)C (centres undefined)	-29%	13µM*	14µM*	-13%	3.5µM*	26%
FC(F)(F)c1ccccc1-c1ccc2ncnc(NCc3cccnc3)c2c1	.	.	-7%	.	-45%[0.501 µM]	.
CCCCN(C(=O)c1cc(CC)c(C)s1)c1c(N)n(CC(C)C)c(=O)[nH]c1=O	-26%	-7%	8%	.	-3%	33%
Cc1ccccc1-n1c(Cc2cccs2)n[nH]c1=S	-5%[57.1 µM]	8.9µM*	?	-1%	?	1%
O=S(=O)(c1ccc2nc(N3CCN(c4ccccc4F)CC3)ccc2c1)N1CCCCC1	-16%	5%	-5%	.	18µM*	17%[57 µM]
Cc1ccc(C(C)C)c(OCC(=O)Nc2ccc(N3CCN(S(C)(=O)=O)CC3)cc2)c1	-13%	-6%	10%	-15%[11.4 µM]	10µM*	26%
SMILES	BAZ2B inh	JMJD2A Tudor inh	Sfp PPTase inh	L3MBTL1 block	G9a block	HP1b chromo inh
COc1ccc(NS(=O)(=O)c2ccc(OC)c(N(C)S(=O)(=O)c3ccc(Cl)cc3)c2)cc1	-38%	-26%	4%	-8%	50µM*	-17%
O=C(CSc1nc(-c2cccs2)nc2cc(=O)[nH]n12)Nc1ccccc1Cl	79µM*	?	.	.	28%[59 µM]	20%
Cc1ccc(CNC(=O)CSc2c3c(nc4cc(Cl)ccc24)CCCC3)o1	-11%	?	18µM*	.	?	-11%
O=C(Nc1cccc2ccccc12)C(=O)C1C(=O)Nc2ccccc21 (centres undefined)	?	-7%[11.4 µM]	4%	.	.	30%
CCc1nnc(NC(=O)c2cc(S(=O)(=O)N3CCOCC3)ccc2N2CCCCC2)s1	-36%	-11%	4%	-17%	-18%	10%
COC(=O)CCSc1cc(NCCOC(C)=O)c([N+](=O)[O-])c2nonc12	-11%	-8%[57.1 µM]	-2%	-3%	26%	-6%[57 µM]
CSc1nc2ncnc(N)c2[nH]1	-27%	79µM*	-27%	.	45µM*	7%
c1ccc(N2CCN(c3nc(NCc4ccco4)c4ccccc4n3)CC2)cc1	45µM*	50µM*	32µM*	-2%	45µM*	-38%
Cn1cccc1C(=O)N1CCC2(CC1)CN(C(=O)Nc1ccccc1)C2	.	.	-4%	.	-4%[12.7 µM]	.
O=c1c2oc3ccccc3c2[nH]c(=S)n1-c1ccccc1	2%	?	50µM*	6%	8.9µM*	-27%

Screening results: PubChem, National Center for Advancing Translational Sciences (NCATS)
